# Shown is part of a subset that was picked to be rich in hits.
# Pf Dd2 inh – inhibitors of Plasmodium falciparum Dd2 growth; P. falciparum Dd2 growth, SYBR Green, 72 h; Potency, µM (series often up to 28.9 µM), hits mostly inhibitors; 120,000 compounds, 4.3% hits; AID 1347417; active = well fitted inhibition curve with a large enough effect; note: nearly all actives have a fitted effect of over 65% in size
#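 Infected erythrocytes (Dd2, 0.3% parasitemia, 2.5% hematocrit final) are added to compound in RPMI-1640/Albumax II medium, grown 72 h at 37C in low oxygen, then lysed with saponin/Triton-X containing SYBR Green and read by fluorescence.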
# Hits are given with their value; . = inactive; [ ] = remark or other dose.
SMILES,Pf Dd2 inh
Cn1ncc(CN2CC[C@@H](c3ccc4c(c3)OCO4)[C@H](O)C2)c1C1CC1,.
COc1cccc(-c2cc(C(=O)N3CCC4(CC3)[C@H](O)C[C@@H]4OC)[nH]n2)c1,.
Cc1nc2c(c(-c3ccc(O)cc3)n1)CN(Cc1ccc(F)cc1)CC2,.
COc1ccc(Cn2c(C3CCN(C(=O)Cc4ccccc4OC)CC3)n[nH]c2=O)cc1,.
COc1cc(NC(=O)N[C@H]2CO[C@H]3[C@@H]2OC[C@@H]3Nc2nccc(-c3ccc(N(C)C)cc3)n2)cc(OC)c1,12.6µM
O=C(NC1CCCN(c2cc(-c3ccc(F)cc3)[nH]n2)C1)c1ccc2nc[nH]c2c1 (stereo unspecified),.
Cc1cccc(N(C)c2ccc3nnc(-c4cc(C(=O)N(C)C)ccn4)n3n2)c1,.
N[C@H]1CN(C(=O)C2CCN(C(=O)c3ccccn3)CC2)C[C@@H]1C1CC1,.
CC(C)(C)CN1CCNc2cc(Nc3cccnc3)ncc2C1,.
O=C(C1CC1)N1CCCCCCn2c(nnc2-c2ccc(F)cc2)CC1,.
COc1ccc(Cl)cc1NC(=O)Cn1c(=O)n(CCCC(=O)NCCc2ccc(OC)c(OC)c2)c(=O)c2ccccc21,11µM
CN(C)c1nccnc1OC1CCN(C(=O)CCC(=O)c2ccc(F)cc2)C1 (stereo unspecified),5.6µM
CCOc1ccc(NC(=O)Cn2c(N3CCN(c4ccccc4)CC3)nc(C)cc2=O)cc1,.
COc1ccccc1CCNC(=O)c1ccc2c(c1)c(C)c(C)n2Cc1ccc(Cl)cc1,.
COc1ccc(C)cc1NC(=O)N1CCC(OC2CCN(Cc3ccccc3)CC2)CC1,11µM
CCCNC(=O)N(C1CCOCC1)C1CCN(C(=O)c2ccc(C)c(F)c2)CC1,.
O=C(NC[C@H]1OC[C@@H](NCc2ncc[nH]2)[C@@H]1O)C1CCCC1,.
CC(=O)Nc1cccc(OCc2nc3c(n2Cc2ccccc2)C(=O)N(Cc2ccccc2F)CCN3)c1,.
CC(C)(C)OC(=O)N1CCC(c2c(C(=O)N3CCC(c4ccccc4)C3)cnn2-c2ccc(Cl)cc2)CC1 (stereo unspecified),4.47µM
O=C(COc1ccc(F)cc1)N1CCCC(c2noc(COc3ccccc3)n2)C1 (stereo unspecified),6.3µM
CCC(=O)N1CCCN(S(=O)(=O)c2ccccc2)CCC(=O)NCC1,.
CCn1cc(-c2ccc(C)cc2)cc1C(=O)N1CCN(c2ccccn2)CC1,.
COc1cc(OC)cc(C(=O)N2CCCN(S(C)(=O)=O)c3ccccc32)c1,.
Oc1cccc(CN2CCCC23CCN(c2ccc(C(F)(F)F)cn2)CC3)c1,4.47µM
CC(C)N1CCOC(CC(=O)NCc2cc(N3CCOCC3)ncn2)C1 (stereo unspecified),.
SMILES,Pf Dd2 inh
CC(Oc1ccccc1)C(=O)N1CCOCCNC(=O)CC1 (stereo unspecified),.
COc1cc(NC(=O)Nc2nnc(N3CCCCC3)s2)cc(OC)c1,.
CCc1ccc(C(=O)c2cnc3ccc(C)cc3c2S(=O)(=O)c2ccc(OC)cc2)cc1,11µM
CCN(Cc1ccccc1)C(=O)[C@@]12CCCC[C@H]1N(CCOC)C(=O)CC2,.
CCOC(=O)c1ccc(NC(=O)C(CC)Sc2nncn3c2cc2oc(C)cc23)cc1 (stereo unspecified),10µM
O=C(Cc1ccccc1F)NCCC1CCN(C(=O)Nc2ccc(F)cc2F)CC1,.
COCc1nc(C2CCN(C(C)=O)C2)no1 (stereo unspecified),.
Cc1cnc(C)c(N2CCN(Cc3nc(-c4sccc4C)oc3C)CC2)n1,.
CCC(O)c1cc2n(n1)CCN(Cc1nnc(-c3cccc(F)c3)o1)C2 (stereo unspecified),.
CN[C@@H](C)C(=O)N[C@@]1(C)OC[C@@H]2CC[C@H](C(=O)Nc3ccc(F)c(OC)c3)N2C1=O,.
COc1ccc(C(=O)NCC(c2ccc(Cl)cc2)N2CCCCC2)cc1 (stereo unspecified),.
CC1(c2ccccc2)N(Cc2ncccn2)C(=O)OC12CCN(C(=O)Cc1ccc(O)cc1)CC2 (stereo unspecified),.
COC(=O)c1ccc(Cn2c(SCC(=O)Nc3ccc(F)cc3)nc3ccccc32)cc1,.
CCc1ccc(C(=O)c2cn(CC(=O)Nc3ccc(OC)cc3OC)c3ccc(CC)cc3c2=O)cc1,.
CCc1ccc(OCCSc2nc(-c3cccc(C)c3)nc3cc(=O)[nH]n23)cc1,.
O=C(NCc1ccc2c(c1)CCN2C(=O)c1ccc(F)cc1)c1c(F)cccc1F,.
COc1ccc(Cl)cc1NC(=O)N1CCC2(CC1)Oc1ccccc1C(=O)N2Cc1ccc(F)cc1,13µM
CN1CC(=O)N(C2CCNCC2)Cc2c1ncnc2N1CCCC(O)C1 (stereo unspecified),.
COc1ccc(Cl)cc1NC(=O)C[C@H]1NC(=O)c2ccccc2NC1=O,.
CCOc1ccccc1NC(=O)Cn1c(N2CCC(C)CC2)nc(C)cc1=O,11µM
CN1CCC2(CCC1=O)CN(S(=O)(=O)c1cn(C)cn1)CCN2C (stereo unspecified),.
COc1cccc(S(=O)(=O)N2CC3(C2)C(=O)Nc2ccccc23)c1,.
COC(=O)[C@@H](C)NC(=O)[C@@H]1CN(C(=O)c2cccc(F)c2)CCN1C(=O)NC(C)C,.
CCc1c(C)c2ccc3c(c2oc1=O)CN(Cc1ccccc1)CO3,1µM
CS(=O)(=O)c1ccc2c(c1)nc1n2[C@@H](CNCc2ccncc2F)COC1,.
SMILES,Pf Dd2 inh
COC(=O)[C@H](NC(=O)[C@@H]1C[C@H](NC(=O)NC(C)C)CN1C(=O)c1cccn1C)C(C)C,.
CCOc1cc(=O)n2c(c1C(=O)NCc1cc(OC)ccc1OC)CCCC2,.
COc1ccc(Cn2c(C(=O)O)c(CNCCc3cc(OC)ccc3OC)c3ccc(C)cc32)cc1,8.9µM
CCOc1ccccc1CNC(=O)C(C)C1CCOCC1 (stereo unspecified),.
CC(C)(C)OC(=O)N1CCC(c2c(C(=O)NCCN3CCOCC3)cnn2-c2cccc(Cl)c2)CC1,10µM
CCOc1ccc(-c2cccc(NS(=O)(=O)c3ccc(F)cc3F)c2)nn1,.[0.594 µM]
CC[C@H]1CN(C(=O)Nc2cccc(OC)c2)CC[C@H]1CC(=O)N(C)CCC#N,.
O=C(NC1CC1)[C@@H]1C[C@H](Oc2cccnc2)CN1C(=O)c1nccc2ccccc12,.
COc1cccc(CN2CCCC(O)(CN3CCC4(CC3)OCCO4)C2=O)c1 (stereo unspecified),.
COc1ccc(Cl)cc1C(=O)N1CCCN(c2cc(-c3ccc(F)cc3)[nH]n2)CC1,.
Cc1c(C(=O)N(Cc2cccc(Cl)c2)Cc2ccco2)oc2ccccc12,.
COCc1nnc2n1CCC(NC(=O)CCc1c(C)noc1C)CC2 (stereo unspecified),.
CN1CCc2nc3sc(C(=O)Nc4ccccc4OC(F)(F)F)c(N)c3cc2C1,.
CCc1ccc(S(=O)(=O)c2cn(Cc3ccc(OC)cc3)c3cc(OC)c(OC)cc3c2=O)cc1,11µM
CCCC1=Nc2cc(C(=O)NCCc3ccc(OCC)cc3)ccc2Sc2ccccc21,.
COc1cc2c(cc1OC)C(COc1ccc3c(C)cc(=O)oc3c1)N(C(=O)c1ccc(Cl)cc1)CC2 (stereo unspecified),8.9µM
CCN1C(=O)c2ccccc2Sc2ccc(NC(=O)c3ccc(Cl)cc3)cc21,.
